# High-throughput results deposited in PubChem by several laboratories.
# 3CLpro inhibitor = SARS-CoV 3CLpro protease inhibition. inhibition, % at 6 µM. P0C6X7. recombinant SARS-CoV 3CLpro, quenched FRET peptide cleavage. actives 0.14% (n = 290,000). AID 1706; in the data active = inhibition above about 12%
# VHR inh abs = inhibitors of human VHR1 phosphatase (DUSP3). P51452. recombinant VHR phosphatase, pNPP absorbance. inhibition, % at 13.3 µM. actives 0.52% (n = 290,000). AID 1654; in the data active = inhibition above about 50%
# Target sequence (P51452 whole entry, looked up): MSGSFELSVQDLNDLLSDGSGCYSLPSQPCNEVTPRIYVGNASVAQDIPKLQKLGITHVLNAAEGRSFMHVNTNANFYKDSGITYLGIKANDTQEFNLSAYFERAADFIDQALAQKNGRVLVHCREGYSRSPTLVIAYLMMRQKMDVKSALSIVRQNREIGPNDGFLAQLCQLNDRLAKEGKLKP
# MazEF act = increases E. coli MazEF RNase cleavage of RNA; P0AE70; FAM/BHQ RNA-DNA oligo cleavage fluorescence, 5 h; activation, % at 20 µM; actives 0.32% (n = 350,000); AID 504720; in the data active = activation above about 50%
# Target sequence (P0AE70 whole entry, looked up): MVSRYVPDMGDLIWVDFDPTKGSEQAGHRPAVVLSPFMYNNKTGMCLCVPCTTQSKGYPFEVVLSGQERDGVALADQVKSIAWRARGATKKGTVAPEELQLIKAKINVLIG
# Mtb hypoxia rep = Mtb hypoxia fluorescent reporter inhibition; actives 0.1% (n = 300,000); M. tuberculosis hypoxia-regulated fluorescent reporter, fluorescence; fluorescence inhibition, % (concentration not given with the values); AID 1159583; in the data active = fluorescence inhibition mostly above about 23%, no sharp cut-off; inactive = mostly below about 17%
# PrPC surface inh = inhibitors of human cell surface prion protein PrPC; P04156; TR-FRET read-out; inhibition, % at 13.8 µM; actives 0.43% (n = 370,000); AID 720596; in the data active = inhibition above about 24%
# PrP 5UTR inh = suppresses PrP 5' UTR mRNA reporter expression. actives 0.35% (n = 340,000). inhibition, % (concentration not given with the values). cell-based PrP 5' UTR mRNA reporter, plate reader; in the data active = inhibition above about 52%
# PrP 5UTR single = prion 5' UTR mRNA inhibition, cherry-pick retest | inhibition, % at 2.5 µM | actives 48% (n = 1,100) | cell-based prion protein 5' UTR reporter, plate reader | shares compounds with PrP 5UTR inh; in the data active = inhibition above about 54%
# Hits are given with their value; – = inactive; ? = inconclusive; · = no result shown. Compounds with a hit are over-represented: about 1.5% of the library has one in this group of screens.
SMILES,3CLpro inhibitor,VHR inh abs,MazEF act,Mtb hypoxia rep,PrPC surface inh,PrP 5UTR inh,PrP 5UTR single
O=C1CCCN1c1ccc(S(=O)(=O)NCCOc2ccccc2)cc1,–,–,–,–,–,–,·
CCN(c1ccccc1)S(=O)(=O)c1nnc(NC(=O)CC(C)C)s1,–,–,–,–,–,–,·
CCC(C)(C)n1nnnc1C(c1cccs1)N1CCCCC1 (stereo unspecified),–,–,–,–,–,52,–
O=C(N/N=C/c1ccncc1)c1cccc(N/N=C/c2ccncc2)c1,–,–,–,·,–,72,–
N=c1c2c(n(Cc3ccc([N+](=O)[O-])cc3)c3c1CCC3)CCCC2,–,–,–,–,–,80.0,–
CC(C)(C)n1ncc2c(=O)n(CC(=O)OCc3ccccc3)cnc21,–,–,–,–,–,59.9,–
Cc1nc(N)nc(N)c1-c1ccc(Cl)c(Cl)c1,·,·,–,·,–,57.7,–
CCC1=Nc2cc(C(=O)NCc3ccco3)ccc2Sc2ccc(C)cc21,–,–,–,–,–,69,86
Cc1nc(SCC(=O)Nc2nccs2)c(C#N)c(C)c1C,·,·,–,–,–,71.2,69.2
COc1ccc(OCC(O)Cn2c(N3CCCCC3)nc3c2c(=O)[nH]c(=O)n3C)cc1 (stereo unspecified),–,–,–,–,–,–,·
CC(=O)Nc1ccc(C(=O)NN=Cc2ccncc2)cc1,·,·,·,–,·,·,·
CC(C)CC(NC(=O)OC(C)(C)C)C(=O)NC(CO)C(O)C1CC1C(=O)NC1CC1 (stereo unspecified),·,·,·,–,·,·,·
COc1ccc(C(C)=NNC(=O)CNC(=O)c2ccncc2)c(OC)c1,·,·,·,–,·,·,·
CC(C)(C)C(=O)ON=C(N)c1ccc(-c2csnn2)cc1,·,·,·,–,·,·,·
CC(=NN=C(C)c1cccc(N)c1)c1cccc(N)c1,·,·,·,–,·,·,·
COc1ccc2c(=O)cc(-c3cccnc3)oc2c1OC,–,–,–,–,–,53.8,–
CC(=NNC(=O)c1ccc2c(c1)OCO2)c1cccc([N+](=O)[O-])c1,·,·,·,–,·,·,·
CCOC(=O)c1cc(CC)sc1N=CC1C(=O)CC(C)(C)CC1=O,·,·,·,–,·,·,·
COc1cccc(/C=N/Nc2nc3ccccc3n3cnnc23)c1O,–,–,–,·,–,–,·
CCSc1nc(-c2ccccc2)nc(C(Cl)Cl)n1,–,–,–,·,–,63,79
CCOC(=O)c1sc(Nc2nc3cc4c(cc3s2)OCO4)cc1C,–,–,–,–,–,–,·
CCN(CC)C(=O)C1CCCN(c2ccc([N+](=O)[O-])cc2[N+](=O)[O-])C1 (stereo unspecified),–,–,–,–,–,70,–
Cc1cnc(N)c2c(=O)oc3ccccc3c12,–,–,–,–,–,–,·
COC(=O)c1ccc(CCc2cc(O)c(Br)cc2O)cc1,·,·,–,·,–,87,–
Cc1snc(SCC(=O)NN=C(N)COc2cccc(C(F)(F)F)c2)c1C#N,·,·,·,–,·,·,·
SMILES,3CLpro inhibitor,VHR inh abs,MazEF act,Mtb hypoxia rep,PrPC surface inh,PrP 5UTR inh,PrP 5UTR single
Cc1cc(N)nc(=O)n1C1CC(O)C(CO)O1 (stereo unspecified),·,·,–,·,–,59,–
O=C(NN=Cc1ccc([N+](=O)[O-])o1)C(=O)Nc1ccc(C(=O)O)cc1,·,·,·,–,·,·,·
CC(C)(C)c1ccc(-c2cc(N)n[nH]2)cc1,–,–,–,–,–,63.7,?
Cc1cc(C(=O)CSc2nncs2)c(C)n1-c1c(C)n(C)n(-c2ccccc2)c1=O,–,–,–,–,–,–,·
Nc1nc(N)nc(-c2ccc(Cl)c(Cl)c2)n1,·,·,–,–,–,–,·
CCOc1ccc2nc(NC(=O)c3ccccn3)sc2c1,–,–,–,–,–,63,–
CCOC(=O)CSc1nc2cc(C)cc(C)c2cc1C#N,–,–,–,·,–,–,·
CC(C)c1ccc(OCC(=O)NNC(=O)c2cnccn2)cc1,–,–,–,–,–,62,–
Cc1nc(SCC(=O)Nc2nc3ccccc3s2)c(C#N)c(C)c1C,–,–,–,–,–,92.8,93.0
CN(C)c1ccc(/C=N/N=C2/NC(=O)/C(=C/c3ccc([N+](=O)[O-])cc3)S2)cc1,–,–,–,·,–,63,–
CCOC(=O)c1cnc2c(-c3ccccc3OC)c(C)nn2c1C,–,–,–,–,–,76,–
O=C(Nc1nnc(-c2cccs2)s1)c1cccc(F)c1,–,–,–,–,–,74,–
CCOC(=O)N1CCC(Nc2c(-c3ccc(C)c(C)c3)c(=O)c2=O)CC1,–,–,–,–,–,73,–
CCN(CC)CCNC(=S)NC(=O)c1cn(-c2ccccc2)nc1-c1ccc(OC)cc1,–,–,–,–,–,67,–
Cc1c(Cl)cccc1Nc1n[nH]c(=S)s1,·,·,–,·,–,71.1,–
CCOc1ccccc1N(CC(=O)Nc1cccnc1)S(=O)(=O)c1ccc(C)cc1,–,–,–,–,–,54,–
FC(F)Oc1ccc(C=Nn2c(Cc3ccc(Br)cc3)n[nH]c2=S)cc1,·,·,·,–,·,·,·
CC1(C(=O)O)CC12c1ccccc1-c1ccccc12 (stereo unspecified),·,·,–,·,–,62,–
Cc1ccc(/C=C2/SC(=S)N(c3ccc(S(=O)(=O)Nc4nccs4)cc3)C2=O)cc1,–,–,–,–,–,83.1,–
CCSc1ccccc1C(=O)NCCCn1ccnc1,–,–,–,–,–,–,·
COc1ccc(-c2nc(-c3ccccn3)no2)cc1,–,–,–,–,–,91,91
Cc1ccc(/C=N/Nc2ccc(C(=O)O)cc2)s1,–,–,–,·,–,63,53
Cc1sc2ncnc(SCC(=O)N3CCCCC3)c2c1C,–,–,–,·,–,–,·
COc1ccc2c(c1)OCC1C2N2C(=O)CN(Cc3ccc(Cl)cc3)C(=O)[C@@]2(C)C1c1ccccc1 (stereo partly specified),·,·,·,–,·,·,·
CCOc1cc(C=Nn2c(C)nnc2C)ccc1O,·,·,·,–,·,·,·
SMILES,3CLpro inhibitor,VHR inh abs,MazEF act,Mtb hypoxia rep,PrPC surface inh,PrP 5UTR inh,PrP 5UTR single
NNc1nc(-c2ccccc2)c2cc(Br)ccc2n1,–,–,–,–,–,–,·
C=CCn1c(CCNC(=O)c2ccccc2F)nnc1SCc1nc2ccccc2c(=O)[nH]1,–,–,–,–,–,–,·
O=C(N/N=C/c1ccc(O)cc1)c1cccc(N/N=C/c2ccc(O)cc2)c1,–,–,–,·,–,–,·
CC(=O)c1cccc(NC(=O)NC2CCCCC2)c1,–,–,–,–,·,–,·
CC1=NN(c2ccc(C)cc2)C(=O)/C1=C/c1ccc(-c2cc([N+](=O)[O-])ccc2O)o1,–,–,–,–,–,–,·
Cc1ccc(S(=O)(=O)N2CCC(=O)CC2c2ccccc2)cc1 (stereo unspecified),·,·,–,–,–,56.2,–
CN1C=CC=C/C1=C1/N=C(c2ccccc2)OC1=O,–,–,–,–,–,–,·
Nc1nonc1NN=Cc1ccccc1,·,·,·,–,·,·,·
CCOc1ccc(C=NN2C(C)CCCC2C)cc1OC (stereo unspecified),·,·,·,–,·,·,·
